Assay outcomes deposited in PubChem by National Center for Advancing Translational Sciences (NCATS).
VDR inhibitor: inhibitors of human vitamin D receptor; P11473; VDR-SRC2-3 peptide fluorescence polarization, 2 h; Potency, µM, without a hit: max response, negative = inhibition, usual class: inhibitors; 400,000 compounds, 0.93% hits; also: % is scaled to controls: 0 for no effect and ±100 for the full control effect
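Two reagent solutions held at 4 deg C in the dark were dispensed, compounds pinned at 23 nl, and the mixture incubated 2 h at room temperature. Read-out: fluorescence polarization of VDR–SRC2-3 peptide binding.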
BAZ2B inh: blocks human BAZ2B. Q9UIF8. 360,000 compounds, 4.4% hits. Potency, µM (titrated, usually from 114 µM), for inactives: at the top dose activity change, negative = inhibition, most hits filed as inhibitors. AlphaScreen BAZ2B-H3K14Ac peptide displacement. AID 504333; also: % is scaled to controls: 0 for no effect and ±100 for the full control effect; nearly all actives have a fitted effect of over 60% in size
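Complex of BAZ2B and biotin-H3K14Ac (50 nM apiece) forms over 30 min at RT, then faces library compounds up to 110 uM for another 30 min; AlphaScreen beads added, 20 min dark incubation, luminescence read.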
L3MBTL1 block: blocks human L3MBTL1. Potency, µM (series often up to 57.1 µM), without a hit: at the highest dose activity, negative = inhibition, usual class: inhibitors. AlphaScreen L3MBTL1–H3K9me1 peptide binding. 230,000 compounds, 0.66% hits; also: % is scaled to controls: 0 for no effect and ±100 for the full control effect; nearly all actives have a fitted effect of over 60% in size
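AlphaScreen assay: L3MBTL1 (50 nM final) was preincubated 30 min at room temperature with biotinylated H3(1-15)K9me1 peptide (75 nM final), then 30 min with library compounds; streptavidin donor and nickel chelate acceptor beads (10 ug/mL final) added, 30 min dark.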
JMJD2A Tudor: blocks the human JMJD2A Tudor domain; O75164; AlphaScreen JMJD2A-Tudor / H3K4me3 peptide binding; Potency, µM (top dose mostly 114 µM), for the others: at the top dose activity change, negative = inhibition, actives largely listed as inhibitors; 390,000 compounds, 4.4% hits; also: % is scaled to controls: 0 for no effect and ±100 for the full control effect; nearly all actives have a fitted effect of over 50% in size
PLK1 PBD block: PLK1 (human) polo-box domain binding inhibition; 360,000 compounds, 2.8% hits; Plk1 PBD binding of FITC phosphopeptide, fluorescence polarization; AID 720504; P53350; Potency, µM, for inactives: max response, negative = inhibition, most hits filed as inhibitors; also: series mostly up to about 57 µM; % is scaled to controls: 0 for no effect and ±100 for the full control effect; nearly all actives have a fitted effect of over 65% in size
HP1b binding inh: HP1-beta chromodomain-methylated histone interaction inhibition; P83916; 390,000 compounds, 0.56% hits; AlphaScreen HP1-beta / biotin-H3K9me3 peptide binding; AID 540317; Potency, µM (titrated, usually from 114 µM), without a hit: at the highest dose activity change, negative = inhibition, hits mostly inhibitors; also: nearly all actives have a fitted effect of over 70% in size
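HP1-beta protein (50 nM final) preincubated 30 min at room temperature with biotinylated H3(1-18)K9me3 peptide (50 nM) in PBS pH 7.4, 0.01% Tween-20, then compound added for 30 min. AlphaScreen streptavidin donor/nickel chelate acceptor beads (10 ug/mL final), 30 min dark, luminescence read.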
An asterisk follows results filed as active; ? = inconclusive; / = no result shown; [ ] = another dose, or the depositor's remark. In the library only some 6.9% were active in any assay of this set; here they are far more common. Calls follow the shape of the dose curve; as a rule, active = well fitted curve in the direction sought with a large enough effect; inconclusive = small, poorly fitted or top-dose-only effect, or another doubt; inactive = no such curve, though single readings can be large; an effect the other way counts as inactive or inconclusive. Potency is read from the fitted curve at half-maximal effect.

SMILES | VDR inhibitor | BAZ2B inh | L3MBTL1 block | JMJD2A Tudor | PLK1 PBD block | HP1b binding inh
COCCNC(=O)c1cccc2c(-c3cnn(C)c3)coc12 | / | / | / | / | -2% | /
O=C(Cc1ccc(F)cc1)NCC1CCCO1 (stereo unspecified) | -5% | 1% | 4% | 4% | -15% | 28%
O=[N+]([O-])c1ccc(-c2cn(-c3ccccc3F)c(=S)[nH]2)cc1 | 1% | ? | -7% | -6% | -7% | 55%
COc1ccccc1CNC(=O)C1CCN(C2=NS(=O)(=O)C(c3ccc(C)c(C)c3)=C2C)CC1 | 16% | 3% | / | 56µM* | / | 38%
CSCCC(NS(=O)(=O)c1ccc2c(c1)oc(=O)n2C)C(=O)NCc1ccc(Cl)cc1 (stereo unspecified) | 19% | 8% | / | -8% | / | 15%
NC(=O)[C@@H]1CCNc2c(I)cc([N+](=O)[O-])cc2C(=O)N[C@@H](CO)C(=O)N[C@@H](Cc2ccc(O)cc2)C(=O)N1 | / | 79µM* | -4% | / | / | /
C#CCOCCOCCOCCNc1nc(N2CCN(C(=O)[C@H](CCCCN)n3cc(CN)nn3)CC2)nc(N2CCN(C(=O)[C@H](CCC(=O)O)n3cc([C@@H](N)CCSC)nn3)CC2)n1 | 10% | / | 0% | 89µM* | -6% | 6%
COc1ccc(C(=O)/C=C/c2ccc(N(C)C)cc2)c(OC)c1 | -22% | -10% | 43% | -5% | 50% | 43%
CN(Cc1ccccc1)N=Nc1ccccc1 | / | / | / | / | -3% | /
Fc1ccccc1N1CCN(CC2CCCCC2)CC1 | -13% | 79µM* | -4%[2.29 µM] | 20µM* | -5% | ?
CC(=O)Nc1ccc(Nc2c([N+](=O)[O-])c(=O)n(-c3ccccc3)c3ccccc23)cc1 | 1% | -14% | 5% | -23% | -2% | 31%
O=C(c1cc(-c2cccc(Cl)c2)on1)N1CCCCC1 | -9% | 25% | / | 28% | / | 38%
CNc1cc([N+](=O)[O-])ccc1N/C=C/C(=O)c1cccs1 | -8% | 50µM* | -23% | ? | -13% | -7%
COC(=O)[C@@]1(C)[C@H]2C(=O)N(C)C(=O)[C@H]2[C@H]2CN=C(SCc3ccccc3)N21 | 3% | / | 5% | -6% | -4% | 56%
Cc1cc(C(=O)OCC(=O)c2ccc(Cl)c([N+](=O)[O-])c2)c2cccc(C)c2n1 | -18% | ? | ? | 22µM* | -3% | -10%
FC(F)(F)c1cccc(CN2CCN(c3ncccn3)CC2)c1 | 13% | / | / | -16% | 2% | 50%
CC(=O)N1c2ccc(S(=O)(=O)N3CCC(C(=O)NCc4ccc(Cl)cc4)CC3)cc2CC1C (stereo unspecified) | 25µM* | -6% | / | ? | 7.5µM* | 11%
O=C(CN(Cc1ccc(Br)cc1)S(=O)(=O)c1ccccc1)NCc1cccnc1 | -12% | -4% | / | -15% | -14% | 9%
C#CCOCCOCCOCCNc1nc(N2CCN(C(=O)[C@H](Cc3cc4ccccc4[nH]3)n3cc(C(N)CC(C)C)nn3)CC2)nc(N2CCN(C(=O)[C@H](CCC(=O)O)n3cc(C(N)[C@H](C)CC)nn3)CC2)n1 (stereo partly specified) | -14% | 45µM* | -6% | 56µM* | -14% | 13%
O=[N+]([O-])c1ccc(Cl)c(-c2ccc(/C=N/n3cnnc3)o2)c1 | -6% | ? | / | ? | -29% | -9%
Cc1cccc(C)c1N=Nc1c(C)cc(O)cc1C | 4% | 18µM* | -28% | 20µM* | -9% | ?
Oc1ccccc1Nc1nc(NCc2ccco2)c2ccccc2n1 | -9% | 45µM* | -17% | ? | 6% | -19%
COc1ccc(CN(C)C(=S)Nc2ccc(Cl)cc2)cc1 | -22% | 2% | / | -7% | -20% | 29%
CCOC(=O)N1CCN(S(=O)(=O)N2CCCC(C(=O)NCc3ccc(C)cc3)C2)CC1 (stereo unspecified) | / | / | / | / | 9% | /
Cc1nnc(N(C(=O)c2cnccn2)c2ccccc2)s1 | -5% | -4% | 2% | -21%[11.4 µM] | 11µM* | -11%
SMILES | VDR inhibitor | BAZ2B inh | L3MBTL1 block | JMJD2A Tudor | PLK1 PBD block | HP1b binding inh
C[C@@H](C(=O)O)c1ccc(C(=O)c2ccccc2)s1 | 1% | / | / | / | / | /
CCN(CC)c1ccc(/C=C(\C#N)C(N)=S)cc1 | 1% | 13µM* | ? | -10%[11.4 µM] | 33% | ?
CSc1nc(-c2ccco2)nn1S(C)(=O)=O | 3% | 5% | / | -12% | -12% | 20%
COCc1cc(S(=O)c2ccc(Cl)cc2)nc(C)n1 (stereo unspecified) | 50µM* | 5% | -9% | 8% | 5.3µM* | 68%
O=C(NCc1ccco1)C1CC(=O)N(c2ccc(O)cc2)C1 (stereo unspecified) | -19% | 0% | / | ? | 3.4µM* | -15%
CC1CCCCN1S(=O)(=O)c1ccc(C(=O)Nc2nnc(-c3ccco3)o2)cc1 (stereo unspecified) | -18% | 89µM* | / | -10% | -7% | 27%
CCOC(=O)c1sc(SCC(=O)Nc2ccc(N(C)C)cc2)nc1N | 10% | 45µM* | -16% | ? | -2% | ?
O=C(CC(=O)c1cc(Cl)ccc1O)c1ccccc1 | -2% | -3% | -5% | -24% | -13% | 6%
C[C@H]1CN([C@@H](C)CO)C(=O)CCCn2nncc2CO[C@H]1CN(C)S(=O)(=O)c1ccccc1 | / | / | / | / | -6% | /
O=c1cc(C2CCCCC2)[nH]c(=O)[nH]1 | -6% | / | / | -12% | -1% | 18%
NC(=O)c1ccc(OCc2ccccc2)nc1 | 11% | / | / | -10% | -3% | 13%
COc1ccc(NC(=O)CN(C)S(=O)(=O)c2ccc(Cl)cc2)c([N+](=O)[O-])c1 | 2% | 7% | 4% | -15% | 6% | 4%
Nc1ccc(NC(=O)c2ccccc2)c2c1C(=O)c1ccccc1C2=O | 23% | -29% | -3% | ? | -5% | 2%
CCCn1c(=O)n(-c2ccccc2)c(=O)c2sc3ccccc3c21 | -14% | -7% | / | -5% | / | 22%
CCOC(=O)c1c(-c2ccc(Br)cc2)csc1NC(=O)c1ccc(C(C)(C)C)cc1 | -13% | 2% | / | -3% | / | 47%
CCc1nnc(NC(=O)CSc2nccn2-c2cccc(C)c2C)s1 | 14% | -28% | -11% | -32% | -6% | 17%
Cn1nccc1/C=C(/C#N)S(=O)(=O)c1ccccc1 | ? | 3% | 7% | 40µM* | 11µM* | -10%
CCOC(=O)/C=C/C(=O)OCC(=O)Nc1ccc(OC)c(Cl)c1 | 79µM* | -10% | 6% | 0% | ? | 37%
COc1ccc(C)cc1S(=O)(=O)NCC(c1ccc(N(C)C)cc1)N1CCc2ccccc21 (stereo unspecified) | -7% | 10µM* | / | 14µM* | / | ?
OCC1CCCN(Cc2ccc(-c3ccccc3)cc2)C1 (stereo unspecified) | 2% | ? | 6% | 2.2µM* | -8% | ?
